# Results: PubChem BioAssay (EPA / NIEHS)
# Calls of active or inactive are those of the source. How the source made its calls: active means hit-call score of the fitted dose curve at least 0.9, where 1 is the maximum; inactive means score below 0.9.
# Experiment: ATG_M_61_CIS: Attagene CIS-FACTORIAL HepG2 Assay for M61 Transcription Factor (Internal Marker) (AID 2282937)
# Conditions: HepG2 Attagene CIS-FACTORIAL M61 internal marker reporter; actives raise or lower the signal
# Description: ATG_CIS is a cell-based, multiplexed-readout assay that uses HepG2, a human liver cell line, with measurements taken at 24 hours after chemical dosing in a 24-well plate.ATG_M_61_CIS is one of 52 assay component(s) measured or calculated from the ATG_CIS assay. It is designed to make measurements of mRNA induction, a form of inducible reporter, as detected with fluorescence intensity signals by Reverse transcription polymerase chain reaction (RT-PCR) and Capillary electrophoresis technology.Data from the assay component ATG_M_61_CIS was analyzed into 1 assay endpoint. This assay endpoint, ATG_M_61_CIS, was analyzed with bidirectional fitting relative to DMSO as the negative control and baseline of activity. Using a type of inducible reporter, measures of mRNA for gain or loss-of-signal activity can be used to understand the background control at the transcription factor-level as they relate to the gene . Furthermore, this assay endpoint can be referred to as a secondary readout, because this assay has produced multiple assay endpoints where this one serves a background control function. To generalize the intended target to other relatable targets, this assay endpoint is annotated to the background measurement intended target family, where the subfamily is internal marker.
# Human liver HepG2 cells are transiently transfected with multiple reporter transcription units (MRTUs) in 6-well plates using FuGene 6 reagent (Roche; 3 ml FuGene/1 mg DNA). The MRTU constructs are regulated by a cis-regulating element (promoter). […] A major difference between the CIS and TRANS system is that in CIS activities of endogenous TFs are measured, whereas the TRANS assay evaluates changes in activities of exogenous, chimeric NR-Gal4 proteins. […] At the end of 24 hour incubation, total RNA was isolated using TriZol reagent (Invitrogen). The isolated RNA is then reverse-transcribed using oligo(dT) primer and Mo-MLV reverse transcriptase (Invitrogen) with DNAse I (Ambion) treatment for 30 min. The one-tenth of the produced cDNA was amplified by PCR using Taq DNA polymerase (Invitrogen) and two reporter sequence-specific primers. The PCR products were fluorescently labeled by primer extension with 6-arboxyfluorescein (6-FAM) 5'-labeled reporter sequence-specific primer (2 min at 95 C, 20 s at 68 C and 10 min at 72 C) and these products were digested with 5U of HpaI (New England Biolabs) for 2h at 37 C. The fragments were purified using Qiaquick PCR columns (Qiagen), analyzed on an ABI 3130xL genetic analyzer (Applied Biosystems) with peak positions identified by using a set of X-rhodamine (ROX)-labeled MapMarker1000 molecular weight standards (BioVentures). The raw capillary electrophoresis data was processed using Attagraph software (Attagene).
row,Compound,outcome
1,CN=C=S,inactive
2,O=P(O)(O)CCCl,inactive
3,CCCN(CC)CC1COC2(CCC(C(C)(C)C)CC2)O1 (stereo not given),inactive
4,CCCCC(O)(Cn1cncn1)c1ccc(Cl)cc1Cl (stereo not given),inactive
5,COCC(=O)N(c1c(C)cccc1C)C(C)C(=O)OC (stereo not given),inactive
6,Nc1cnn(-c2ccccc2)c(=O)c1Cl,inactive
7,CC(C)N1C(=O)N(c2ccccc2)CSC1=NC(C)(C)C,inactive
8,CCNC(=O)NC(=O)C(C#N)=NOC,inactive
9,COP(=S)(OC)Oc1ccc([N+](=O)[O-])c(C)c1,inactive
10,CCOc1nc(C(Cl)(Cl)Cl)ns1,inactive
11,CCOC(=O)C(C)OC(=O)c1cc(Oc2ccc(C(F)(F)F)cc2Cl)ccc1[N+](=O)[O-] (stereo not given),inactive
12,CCN(CC)C(=O)C(C)Oc1cccc2ccccc12 (stereo not given),inactive
13,O=c1n(Cl)c(=O)n(Cl)c(=O)n1Cl,inactive
14,Nc1c(Cl)c(Cl)nc(C(=O)O)c1Cl,inactive
15,CCC(C)n1c(=O)[nH]c(C)c(Br)c1=O (stereo not given),inactive
16,COC(=O)NS(=O)(=O)c1ccc(N)cc1,inactive
17,COP(=S)(OC)SCn1nnc2ccccc2c1=O,inactive
18,OC(c1ccc(Cl)cc1)(c1ccc(Cl)cc1)C(Cl)(Cl)Cl,inactive
19,CCOP(=O)(OCC)Oc1nc(Cl)c(Cl)cc1Cl,inactive
20,COCc1cnc(C2=NC(C)(C(C)C)C(=O)N2)c(C(=O)O)c1 (stereo not given),inactive

row,Compound,outcome
1,N#Cc1c(Cl)cccc1Cl,inactive
2,CNC(=O)Oc1cccc2ccccc12,inactive
3,Cc1cc(C)nc(Nc2ccccc2)n1,inactive
4,CCCCOCN(C(=O)CCl)c1c(CC)cccc1CC,inactive
5,COC(=O)c1c(C(F)F)nc(C(F)(F)F)c(C2=NCCS2)c1CC(C)C,inactive
6,CC(C)Nc1nc(Cl)nc(NC(C)C)n1,inactive
7,CC(C)C1(C)N=C(c2ncccc2C(=O)O)NC1=O (stereo not given),inactive
8,CCCCC(C#N)(Cn1cncn1)c1ccc(Cl)cc1 (stereo not given),inactive
9,N#Cc1c[nH]cc1-c1cccc2c1OC(F)(F)O2,inactive
10,Cn1c(-c2ccccc2)cc(-c2ccccc2)[n+]1C,inactive
11,CCOP(=S)(OCC)Oc1nc(Cl)n(C(C)C)n1,inactive
12,CC(C)=CC1C(C(=O)OCc2coc(Cc3ccccc3)c2)C1(C)C (stereo not given),inactive
13,COc1cc(OC)nc(NC(=O)NS(=O)(=O)c2ncccc2OCC(F)(F)F)n1,inactive
14,CCSC(=O)N1CCCCCC1,inactive
15,CC1(C)CCC(=Cc2ccc(Cl)cc2)C1(O)Cn1cncn1 (stereo not given),inactive
16,CN/C(=N\[N+](=O)[O-])NCc1cnc(Cl)s1,inactive
17,CC1(C)C(C=C(Cl)Cl)C1C(=O)OC(C#N)c1cccc(Oc2ccccc2)c1 (stereo not given),inactive
18,O=C1C2CC=CCC2C(=O)N1SC(Cl)(Cl)Cl (stereo not given),inactive
19,COc1cc(Cl)c(OC)cc1Cl,inactive
20,Cc1nc(N(C)C)nc(OC(=O)N(C)C)c1C,inactive
